The record followed here is ChEMBL document CHEMBL1201862, “PubChem BioAssay data set” (2004).

The target of this assay is T1, Thyroid hormone receptor beta (Homo sapiens) (UniProt P10828).
T1 sequence (whole entry): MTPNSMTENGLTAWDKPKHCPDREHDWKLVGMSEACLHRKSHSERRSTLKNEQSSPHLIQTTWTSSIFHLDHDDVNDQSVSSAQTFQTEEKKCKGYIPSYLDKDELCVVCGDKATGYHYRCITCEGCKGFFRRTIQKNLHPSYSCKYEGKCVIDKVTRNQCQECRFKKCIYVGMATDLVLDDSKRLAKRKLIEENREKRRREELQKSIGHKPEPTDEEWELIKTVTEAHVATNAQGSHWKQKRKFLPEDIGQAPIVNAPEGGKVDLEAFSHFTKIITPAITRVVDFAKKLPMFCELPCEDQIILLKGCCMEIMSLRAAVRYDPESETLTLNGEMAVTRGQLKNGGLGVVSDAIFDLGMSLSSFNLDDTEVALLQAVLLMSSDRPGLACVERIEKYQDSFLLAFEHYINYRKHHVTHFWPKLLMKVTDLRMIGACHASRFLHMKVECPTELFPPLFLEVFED
Description: qHTS Assay for Inhibitors of the Interaction of Thyroid Hormone Receptor and Steroid Receptor Coregulator 2: Probe Summary. [Related pubchem assays (depositor defined):AID1469, AID1479, AID1567, AID1568, AID1570, AID1571, AID1573, AID2444, AID2447, AID2448, AID2449, AID2455, AID2479, AID2487, AID2490, AID2552]. The class given is functional. On the technique in general: Quantitative high-throughput screening tests each substance at several concentrations.

For the molecule `CC1CCN(C(=O)COC(=O)c2ccc(S(C)(=O)=O)c([N+](=O)[O-])c2)CC1`, the Potency was 9800 nM (active).

With `CCC(OC(=O)c1ccc(S(C)(=O)=O)c([N+](=O)[O-])c1)C(=O)NC1C2CC3CC(C2)CC1C3` (centres undefined), the Potency is 1100 nM (active). As for `CC(OC(=O)c1ccc(S(C)(=O)=O)c([N+](=O)[O-])c1)C(=O)NC1C2CC3CC(C2)CC1C3` (centres undefined), the figure is 1400 nM (active); as for `CCCC1CCN(C(=O)COC(=O)c2ccc(S(C)(=O)=O)c([N+](=O)[O-])c2)CC1`, 3300 nM (active).
